Out of some 190,000 compounds screened, about 1,300 (0.68%) were called active. Rule as the data show it: active = inhibition above about 50%; inactive = the rest. The sample as a whole holds a higher share of actives than the screen did.

Inhibition data for 107 molecules are collected here from PubChem BioAssay AID1220 (Sanford-Burnham Center for Chemical Genomics, 2008).

The target of the assay is Mannose-6-phosphate isomerase (Homo sapiens) (UniProt P34949). Put plainly: human PMI inhibitors, high substrate, primary screen, biochemical, fluorescence intensity, high mannose 6-phosphate (AID 1220). Conditions: recombinant PMI enzyme, coupled fluorescence intensity; at 20 µM; hits give high values.
Mannose-6-phosphate isomerase (Homo sapiens), sequence (P34949 whole entry, looked up): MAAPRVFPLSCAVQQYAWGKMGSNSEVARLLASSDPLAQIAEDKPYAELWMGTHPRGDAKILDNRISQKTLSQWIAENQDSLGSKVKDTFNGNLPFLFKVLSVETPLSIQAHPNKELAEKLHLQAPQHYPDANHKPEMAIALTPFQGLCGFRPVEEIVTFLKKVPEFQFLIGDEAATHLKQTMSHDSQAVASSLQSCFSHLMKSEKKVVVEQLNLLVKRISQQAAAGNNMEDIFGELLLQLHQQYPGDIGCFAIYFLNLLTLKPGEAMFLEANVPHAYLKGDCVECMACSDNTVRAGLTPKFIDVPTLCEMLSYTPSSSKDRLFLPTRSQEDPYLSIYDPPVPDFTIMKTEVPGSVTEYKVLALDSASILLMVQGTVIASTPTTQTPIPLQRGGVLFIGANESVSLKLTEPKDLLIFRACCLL
Usually inhibition stands for the change of the read-out against control, counted positive when it falls. Take `C=CCn1c(SCC(=O)Nc2ccccc2)nnc1-c1cccc(S(=O)(=O)N2CCOCC2)c1`: the inhibition was 3.2% (inactive).
As for `CN(c1ccc(OCC(=O)Nc2nc(-c3ccccc3)cs2)cc1)S(=O)(=O)c1ccc(F)cc1`, the inhibition is 8.4% (inactive).
Then `CCC(=O)Nc1nc2c(s1)COc1ccccc1-2`, with 6.3% (inactive); and `Cc1ccc(-c2ccc(=O)n(CC(=O)NCCN3CCCCC3C)n2)cc1` (configuration not stated), with 60.7% (active).
For `CCOC(=O)c1nn(-c2ccccc2)c(C(=O)OCC)c1N`, the inhibition was 10.9% (inactive).
To `CCOC(=O)COc1ccc(/C=C/[N+](=O)[O-])c(OCC(=O)OCC)c1` belongs 1.7% (inactive); to `C=CCNC(=S)Nc1cccc(NC(=S)NCC=C)c1`, 5.5% (inactive); to `Cc1nc2sccn2c1P(c1c(C)nc2sccn12)c1c(C)nc2sccn12`, -5.7% (inactive).
To `CCOC(=O)c1cc2c(ccn2C)n1CC(=O)N(C)C` belongs 44.7% (inactive); to `CCN1C(=O)c2cccc3c(S(=O)(=O)NCc4ccccn4)ccc1c23`, -3.8% (inactive); to `Nc1ccc(Cc2ccc(N)c(O)c2)cc1O`, 46.8% (inactive).
Then `Cc1ccc(OCCC(=O)Nc2ccc(C)c(F)c2)cc1`, with 16.2% (inactive); and `COc1ccc2c(c1)CCc1cnc(N)nc1-2`, with 60% (active); and `N#CCCn1cc(C(=O)N2CCOCC2)c(-c2ccc3c(c2)OCCO3)n1`, with 5.1% (inactive).
For `CC1CCN(c2cc(N(C)CCO)c([N+](=O)[O-])c3nonc23)CC1`, the inhibition was 50.7% (active).
`c1ccc2c(c1)NC1(CCCCC1)n1c-2nc2ccccc21`: the inhibition was 8.3% (inactive).
Turning to `c1ccc2c(Nc3ccc4c(c3)OCCO4)c3c(nc2c1)CCC3`, the inhibition was 12.8% (inactive).
Then `COc1ccc(-c2noc(-c3cccnc3)n2)cc1OC`, with -11.6% (inactive).
Then `CCN=c1scc(C)n1/N=C/c1cc(Br)c(O)c(Br)c1`, with -6.2% (inactive); and `O=C(/C=C/c1cccs1)NC1CC1`, with -8.9% (inactive); and `CCN(c1ccccc1)S(=O)(=O)c1ccc2[nH]cc(C(=O)N3CCOCC3)c(=O)c2c1`, with 8.3% (inactive).
Then `N#CC1=C(N)Oc2c(sc3ccccc23)C1c1ccco1` (configuration not stated), with 53.1% (active); and `O=C(Cc1ccc(Cl)cc1)NCCS(=O)c1ccc(Cl)cc1` (configuration not stated), with 8% (inactive); and `CC(C)(C)C1=CC(=Nc2ccccc2N)C=C(C(C)(C)C)C1=O`, with -7.5% (inactive).
In the case of `Nc1ccc(Nc2ccccc2N)cc1`, the inhibition is 52.9% (active).
Then `COc1ccc(OC)c(NC(=O)N[C@@H](Cc2ccccc2)C(=O)O)c1`, with 8.2% (inactive); and `CC(C)(C)c1ccc(O)c(N=Cc2cc(Br)ccc2O)c1`, with 39.3% (inactive); and `CC1CC(NC(=O)c2ncn[nH]2)CC(C)(C)C1` (configuration not stated), with -12.5% (inactive).
To `N#CC1=C2SCN(c3ccccc3)CN2C(=O)CC1c1c(Cl)cccc1Cl` (configuration not stated) belongs 23.8% (inactive); to `CCOc1ccc(NC(=O)C2CCN(C(=O)NC3CCCCC3)CC2)cc1`, -11.9% (inactive).
To `COc1cccc(C2NC(=O)c3ccccc3O2)c1OCc1ccccc1F` (configuration not stated) belongs 19% (inactive); to `CC(C)(C)c1cc(N)n(-c2ccc(C(=O)O)cc2)n1`, 52.8% (active).
With `O=C(O)C1CCCCC1C(=O)Nc1ccccc1F` (configuration not stated), the inhibition was 7% (inactive).
To `Cc1nnc(N/N=C/c2ccc([N+](=O)[O-])cc2)n1N` belongs 68.7% (active); to `CCN(CC)S(=O)(=O)c1cccc(C(=O)Nc2ccc(C#N)cc2)c1`, 16.5% (inactive); to `Cc1ccc(O)c(CNc2ccccn2)c1`, -7.2% (inactive).
To `O=C1C2C3C=CC(C4CC34)C2C(=O)N1/N=C/c1ccc(-c2ccc(Cl)cc2[N+](=O)[O-])o1` (configuration not stated) belongs 7.4% (inactive); to `Cc1c(Cl)c(C(=O)Nc2nc3ccccc3n2CCN2CCCCC2)nn1C`, 55.1% (active).
To `COc1cccc(NC(=O)c2ccc(NCCCN3CC(C)CC(C)C3)c([N+](=O)[O-])c2)c1` (configuration not stated) belongs -12.8% (inactive); to `Cc1cc(NC(c2cccnc2)c2ccc3cccnc3c2O)no1` (configuration not stated), 40.3% (inactive); to `O=C(CCc1ccccc1)Nc1ccc(N2CCCCC2)cc1`, 3.5% (inactive).
Turning to `Cn1c(=O)c2cc(S(=O)(=O)NC(C(=O)Nc3cccc(F)c3)c3ccccc3)ccc2n(C)c1=O` (configuration not stated), the inhibition was 1.9% (inactive).
To `O=c1c2c([N+](=O)[O-])cc([N+](=O)[O-])cc2sn1-c1ccc(Br)cc1` belongs 104% (active).
Then `CC(=O)c1c(C)nc(-c2ccccc2)nc1N`, with -1.3% (inactive); and `CC(=O)Cc1nsc(Nc2cccc(C)c2)n1`, with 6.5% (inactive).
Consider `CC(Oc1ccccc1F)C(=O)NNC(=O)c1cc2ccccc2o1` (configuration not stated), for which the inhibition was 2.5% (inactive).
To `O=C(NCc1nc2ccccc2[nH]1)C1=C[C@H](c2ccccc2)C[C@H](OCc2ccc(CO)cc2)O1` belongs 11% (inactive); to `NC(=O)C1=C[C@H](c2ccc(Br)cc2)C[C@H](OCc2ccc(CO)cc2)O1`, 51% (active).
Regarding `CCOC(=O)C1CCN(S(=O)(=O)c2ccc(C(=O)OC)cc2)CC1`, the inhibition was -3.3% (inactive).
Then `CCCn1c(CCc2ccccc2)n[nH]c1=S`, with 2.6% (inactive).
Then `COC(=O)C1=C(C)NC(C)=C(C(=O)OC)C1c1ccccc1[N+](=O)[O-]`, with 79.4% (active); and `CCCC(=O)Nc1ccccc1N1CCN(C(=O)C(C)C)CC1`, with -0.1% (inactive); and `CCN(CC)c1ccc(/C=N/NC(=S)NC)c(O)c1`, with 21.9% (inactive).
To `O=C(c1ccccc1)c1c2c(cc3sc4ccccc4[n+]13)-c1cccc3cccc-2c13` belongs 51.7% (active).
Turning to `CC(C)C(C)NC(=O)CN1C(=O)NC2(CCCc3ccccc32)C1=O` (configuration not stated), the inhibition is -2.2% (inactive).
To `COC(=O)C1=C(C)N(CCc2ccc(OC)c(OC)c2)C(=O)/C1=C\N(C)C` belongs -13.2% (inactive); to `Cc1ccc(N(Cc2ccc([N+](=O)[O-])cc2)C(=O)c2ccco2)cc1C`, 4.7% (inactive).
Then `COc1ccccc1N1CCN(Cc2ccc(OC)c(OC)c2OC)CC1`, with -2.8% (inactive); and `O=C(NC1CCN(S(=O)(=O)c2ccccc2)CC1)C1CCCCC1`, with 7.7% (inactive); and `CCCNC(=O)/C=C/c1ccc(S(=O)(=O)Nc2ccccc2OC)cc1`, with -3.6% (inactive).
Then `Cc1ccc2[nH]c(=O)c(CN(Cc3ccccc3Cl)C(=O)N3CCOCC3)cc2c1`, with 8.8% (inactive).
For the molecule `Cc1nc2ccc(NC(=S)N3CCCC3)cc2nc1C`, the inhibition is 52.8% (active).
Consider `Oc1ccc(NCc2cccc(OCc3ccccc3)c2)cc1`, for which the inhibition is 58.9% (active).
Take `O=C(c1cnc2n(c1=O)CCS2)N(c1ccccc1)C1CCCCC1`: the inhibition is -10.4% (inactive).
To `Nc1nc(NCCCN2CCOCC2)nc(Nc2ccc(F)cc2)c1[N+](=O)[O-]` belongs -6.1% (inactive); to `Cc1nn(C)c(C)c1N=Cc1c(O)ccc2ccccc12`, 50.3% (active); to `O=C1c2ccccc2C(Nc2ccc3c(c2)OCO3)N1Cc1ccc2c(c1)OCO2` (configuration not stated), 23.7% (inactive).
Then `CNC[C@H](O)c1cccc(O)c1`, with -2.7% (inactive); and `CC1=C(C#N)c2nc(N)c(C#N)c(C)c2/C1=C\c1ccc(C)cc1`, with -35.8% (inactive).
Then `CCC(=O)Nc1cc2c(C)cc(=O)oc2cc1C`, with -14.2% (inactive).
In the case of `Cc1ccc(-c2nc(N)sc2-c2ccc(C)cc2)cc1`, the inhibition is 13.6% (inactive).
To `CCOc1ccc(OCCCCNC(C)(C)C)cc1` belongs 58.8% (active); to `Nc1nc2n(n1)C(=O)CC(c1ccccc1[N+](=O)[O-])N2` (configuration not stated), 9.2% (inactive); to `CCCC1=[N+](CC(C)=O)CCn2c(C)ccc21`, -7.3% (inactive).
To `O=C(CCCN1C(=O)c2cccc3cccc(c23)C1=O)N1CCN(c2ncccn2)CC1` belongs 10.1% (inactive).
To `COc1ccc2c(c1)CC/C(=C/c1ccco1)C2=O` belongs 57.4% (active); to `CC(=O)Nc1c(NC(=O)CC#N)[nH]c2c(c1=O)c(=O)n(C)c(=O)n2C`, 15.1% (inactive); to `O=C(Nc1ccc(NC(=O)c2cccs2)cc1)c1cccnc1`, -2.7% (inactive).
Consider `Cc1ccc(S(=O)(=O)N(C(=O)c2ccncc2)c2ccc3oc4c(c3c2)CCCC4)cc1[N+](=O)[O-]`, for which the inhibition was 1.1% (inactive).
Then `CCOc1ccccc1N1CSC2=C(C#N)C(c3c(OC)ccc4ccccc34)CC(=O)N2C1` (configuration not stated), with 67.1% (active); and `CCOC(=O)c1ccc(NC(=O)CSc2nnc(CNc3ccc(C)cc3)n2C)cc1`, with 11.2% (inactive); and `COc1ccc(CNC(=O)C(c2ccncc2)N(C(=O)Cc2cccs2)c2ccccc2)cc1` (configuration not stated), with 1.9% (inactive).
To `O=C1c2ccccc2-c2onc3ccc(NCc4ccco4)c1c23` belongs 58.1% (active); to `Cc1nc2n(n1)C(O)c1cc([N+](=O)[O-])ccc1S2` (configuration not stated), 7.3% (inactive).
To `Cc1cc(Nc2ccccc2)nc(N2CCOCC2)n1` belongs -4.3% (inactive); to `COc1ccccc1-n1c(CNC(=O)c2cccc([N+](=O)[O-])c2C)n[nH]c1=S`, -7.8% (inactive); to `Nc1c(C(=O)NCc2ccccc2)c2nc3ccccc3nc2n1CCCN1CCOCC1`, 49% (inactive).
Consider `COc1ccc(C(=O)CN(Cc2ccccc2)C2=NCCS2)cc1`, for which the inhibition is -4.2% (inactive).
Then `O=C(Oc1ccc(/C=N/NC(=O)c2ccccc2O)cc1)c1ccccc1`, with -12.7% (inactive); and `O=C(O)c1ccc(NS(=O)(=O)c2ccc3c(c2)C(=O)c2ccccc2C3=O)cc1`, with 2.7% (inactive).
Then `COc1ccc(OC)c(-c2nnc(NC(=O)C(C)Sc3nncn3C)s2)c1` (configuration not stated), with 91.6% (active); and `CC(Oc1ccc(Br)cc1)C(=O)NCc1ccccn1` (configuration not stated), with -0.8% (inactive).
Then `COC(=O)c1ccccc1NC(=O)COc1ccccc1[N+](=O)[O-]`, with -1.9% (inactive); and `Cc1onc(-c2ccccc2Cl)c1C(=O)N1CCOC12CCCCC2`, with -6.1% (inactive); and `CCOc1cc(CNc2ccc(N3CCOCC3)cc2)cc(Br)c1OCC`, with 14.8% (inactive).
For `CCOC(=O)N1CCN(C(=O)c2ccc(CN(c3ccccc3)S(C)(=O)=O)cc2)CC1`, the inhibition is -4.3% (inactive).
To `COc1cc(C2CC(=O)N3CN(c4ccccc4C)CSC3=C2C#N)cc(OC)c1OC` (configuration not stated) belongs 11.4% (inactive).
To `CC(CCn1cccn1)NC(=O)c1cc(COc2ccc(F)cc2F)on1` (configuration not stated) belongs 7.7% (inactive); to `Cc1cc(N2CCN(C)CC2)nc2ccc(NC(=S)NCCN3CCc4ccccc4C3)cc12`, -3.7% (inactive); to `COc1cc(/C=N/NC(=O)CN2CCOCC2)ccc1OCc1ccccc1`, -5.3% (inactive).
Then `Oc1ccc(-c2csc(-c3c[nH]c4ccccc34)n2)c(O)c1`, with -4.2% (inactive).
Turning to `CCOc1ccc(NC(=O)c2ccc(-n3cccn3)nc2)cc1`, the inhibition was 2.9% (inactive).
For `COc1ccc(OCC(=O)Nc2cccc3ncccc23)cc1`, the inhibition was 3.4% (inactive).
Then `Cc1ccc(-n2ncc(C#N)c2/N=C/N2CCOCC2)cc1`, with 14.1% (inactive).
For `CC(NC(=S)Nc1cccc(C(F)(F)F)c1)C(C)(C)C` (configuration not stated), the inhibition was 54.2% (active).
To `NC(=O)C1=C[C@@H](c2ccc(Br)cc2)C[C@@H](OCCCCO)O1` belongs 66.1% (active); to `CCc1ccccc1OCCCCCNCCO`, 1.5% (inactive).
